Calls of active or inactive are those of the source. The calls were made as follows: active = hit-call score of the fitted dose curve at least 0.9, where 1 is the maximum; inactive = score below 0.9.

As usually defined, the AC50 is the midpoint of the concentration-response curve, whichever way the signal moves.

This test is described as follows: APR_HepG2_CellCycleArrest_72hr: Apredica 72-hour HepG2 Assay for Cell Cycle Arrest (AID 2282914). To be noted: high-content imaging, actives raise or lower the signal. Here is the method:
APR_HepG2_72hr is a cell-based, multiplexed-readout assay that uses HepG2, a human liver cell line, with measurements taken at 72 hours after chemical dosing in a 384-well plate.APR_HepG2_CellCycleArrest_72hr is one of 10 assay component(s) measured or calculated from the APR_HepG2_72hr assay. It is designed to make measurements of cell phenotype, a form of morphology reporter, as detected with fluorescence intensity signals by HCS Fluorescent Imaging technology.Data from the assay component APR_HepG2_CellCycleArrest_72hr was analyzed into 1 assay endpoint. This assay endpoint, APR_HepG2_CellCycleArrest_72hr, was analyzed with bidirectional fitting relative to DMSO as the negative control and baseline of activity. Using a type of morphology reporter, measures of all nuclear dna for gain or loss-of-signal activity can be used to understand the signaling at the pathway-level as they relate to the gene . Furthermore, this assay endpoint can be referred to as a primary readout, because this assay has produced multiple assay endpoints where this one serves a signaling function. To generalize the intended target to other relatable targets, this assay endpoint is annotated to the cell cycle intended target family, where the subfamily is arrest.
Cells were treated with dimethyl sulfoxide (DMSO) as a solvent control at a final concentration of 0.5% v/v or with compounds in DMSO with a resulting final DMSO concentration of 0.5% v/v. Compound treatment was done at concentrations of 0.39, 0.78, 1.56, 3.12, 6.24, 12.5, 25, 50, 100, and 200 uM in duplicate on each plate. Cells were treated with compounds for 1, 24, or 72 hr. Carbonyl […] m-chloro-phenylhydrazone (CCCP) and taxol were used as positive controls for mitochondrial function and cytoskeletal stability, respectively; DMSO served as the negative control for this experiment. Cells were fixed by the direct addition of 50 uL formaldehyde in Hank's Balanced Salt Solution (HBSS) to a final concentration of 3.7%. After incubation in the fixation medium for 30 min at room temperature (293-298 K), cells were rinsed twice with HBSS and treated with cell permeabilization buffer (16 uL of 0.5% Triton X-100) for 10 min at room temperature (293-298 K) before labeling. For mitochondrial membrane potential and mitochondrial measurements, pre-fixed cells were incubated with 50 uL of MitoTracker Red CMXRos (Invitrogen) at a concentration of 250 nM for 30 min before fixation. In the remaining cases, post-fixed cells were labeled by incubation with a multiplexed mixture of primary antibodies in HBSS for 60 min at room temperature (293-298 K) to detect immunoreactivity of c-Jun (1:500), phospho-histone H3 (1:100), phospho-histone H2A.x (1:200), p53 (1:400), alpha-tubulin (1:200) and Hoechst 33342 (2 ug/mL). Cells were labeled for multiplexed imaging on two separate plates: a) Hoechst 33342, MitoTracker Red, phospho-histone H3, and alpha-tubulin, and b) Hoechst 33342, phospho-histone H2A.x, and c-Jun. A final rinse with HBSS (50 uL) was performed before analysis. The primary and secondary antibodies for the proteins were phospho-histone H3 (rabbit anti-phospho-histone H3 and FITC-donkey anti-rabbit IgG), phospho-histone H2A.x (mouse anti-phospho-histone H2A.x and FITC-donkey anti-mouse IgG), c-Jun (rabbit anti-phospho-c-Jun and Cy3-donkey anti-rabbit IgG), p53 (sheep anti-p53 and Cy5-donkey anti-sheep IgG), alpha-tubulin (mouse anti-alpha-tubulin and Cy5-donkey anti-mouse IgG). These antibodies are available as the CellCiphr HepG2 assay kit (Millipore).Digital images of each well were captured using a Cellomics ArrayScan VTI (Thermo Scientific Cellomics) (0.8 NA objective, 0.63x optical coupler, and XF-93 filter set) at 20x magnification. The images were acquired using the autofocus feature of the ArrayScan instrument, which entails the following steps. First, the camera focuses on channel 1 (Hoechst 33342), where nuclei are identified. Second, a Z offset of 1 um is used for capturing mitochondria (MitoTracker Red). […]
`CCN(Cc1cccnc1)C(=O)c1cccc(Cl)c1[C@]1(C)C(=O)N(Cc2ccc(OC)cc2OC)c2ccc(Cl)cc21`: the outcome was inactive.
Turning to `CC[C@@H]1C[C@H](N(Cc2cc(C(F)(F)F)cc(C(F)(F)F)c2)C(C)=O)c2cc(C(F)(F)F)ccc2N1C(=O)OC(C)C`, the compound was classed as inactive.
As for `O=C1c2ccccc2C(=O)N1CCc1noc(-c2ccc(CN3CCCCCC3)s2)n1`, the compound was classed as inactive.
Turning to `CCCOC(=O)c1cc(O)c(O)c(O)c1`, the half-maximal activity concentration (AC50) is 46.2 µM (active).
Take `C[C@]12CC[C@@H]3c4ccc(O)cc4CC[C@H]3[C@@H]1CCC2=O`: the call was inactive.
On to `CC(C)(O)c1ccc(CNC(=O)c2cccnc2Oc2ccc3nonc3c2)cc1`, for which the result was inactive.
Still for that read-out and setting: the entry for `CCO[Si](CCCNC(N)=O)(OCC)OCC` is “inactive”.
Consider `O=C=NCCCCCCN=C=O`, for which the call was inactive.
Take `CC(C)(C)c1csc(-c2cc3cc(OCc4ccccc4CC(=O)O)ccc3o2)n1`: the compound was called inactive.
Consider `CC(C)(C)c1cc(/C=C2\SC(N)=NC2=O)cc(C(C)(C)C)c1O`, for which the compound was called inactive.
For `Cc1cc2c(cc1C(F)(F)F)N(C(=O)Nc1ccc(Oc3cccnc3C)nc1)CC2`, the outcome was inactive.
Turning to `Clc1cc(Cl)c2c(c1)N=C1CCCCCN1C2`, the call was inactive.
Still for that read-out and setting: in the case of `Cc1oc2c(NC(=O)c3c(Cl)cccc3Cl)cccc2c1C(C)(C)O` it was “inactive”.
Regarding `Cc1ccc(C(C)C)cc1`, the compound was classed as inactive.
As for `NC(=O)c1nc(-c2cccc(-c3cc(F)ccc3OCC(F)(F)C(F)(F)F)c2)n[nH]1`, the half-maximal activity concentration (AC50) is 104 µM (active).
Regarding `NCc1cccc(C2CCN(C(=O)c3ccc(C#Cc4ccccc4F)o3)CC2)c1`, the compound was called inactive.
Take `Oc1ccccc1`: the compound was called inactive.
On to `c1ccc2ccccc2c1`, for which the AC50 is 0.0357 µM (active).
With `Cc1occc1C(=O)Nc1ccc(C(=O)N2CCC(F)(F)/C(=C\C(=O)N3CCC(N4CCCCC4)CC3)c3ccccc32)cc1`, the result was inactive.
For `CCCCCCCCCCCO`, the outcome was inactive.
Regarding `OC12N=C(c3ccccc3)SC1Cc1cc(Cl)ccc12` (stereo not given), the call was inactive.
As to `O=c1ccc2ccccc2o1`, the result was inactive.
Regarding `Cc1ccc2oc(CN(Cc3ccccc3)C(=O)Nc3c(F)cc(F)cc3F)c(-c3ccc(Cl)cc3)c2c1`, the compound was called inactive.
Turning to `O=C1O[C@H]([C@@H](O)CO)C(O)=C1O`, the compound was called inactive.
In the case of `CCCCCCCCCCCC[N+](C)(C)C`, the call was inactive.
Consider `C[C@]12CC[C@@H]3c4ccc(O)cc4CC[C@H]3[C@@H]1CC[C@H]2O`, for which the half-maximal activity concentration (AC50) is 173 µM (active).
In the case of `Cc1cc(F)ccc1-c1cc(N2CC[C@@H](O)[C@H]2CO)ncc1N(C)C(=O)C(C)(C)c1cc(C(F)(F)F)cc(C(F)(F)F)c1`, the call was inactive.
As for `Cc1ncc(CO)c(CO)c1O`, the call was inactive.
On to `OCCO`, for which the result was inactive.
On to `O=C(O)Cc1cc(I)c(Oc2ccc(O)c(I)c2)c(I)c1`, for which the compound was classed as inactive.
For the compound `CN1C(=O)N(c2ccccc2Br)Cc2cnc(Nc3ccc4c(c3)OCC(CO)O4)nc21` (stereo not given), the concentration at half-maximal activity (AC50) was 5.09 µM (active).
With `c1ccc2n[nH]nc2c1`, the call was inactive.
Regarding `O=C(Nc1ccc(Cl)cc1)Nc1ccc(Cl)c(Cl)c1`, the AC50 is 16.6 µM (active).
`O=C(O)Cn1c(=O)n(Cc2ccc(Br)cc2F)c(=O)c2ccc(Cl)cc21`: the call was inactive.
`CN1C(=O)CC[C@H]1c1cccnc1`: the compound was called inactive.
As for `CC(=O)N1CCN(c2ccc(OC[C@H]3CO[C@](Cn4ccnc4)(c4ccc(Cl)cc4Cl)O3)cc2)CC1`, the compound was called inactive.
As to `Cc1c2ccccc2c(C)c2c1ccc1ccccc12`, the half-maximal activity concentration (AC50) is 6.16 µM (active).
Consider `Clc1ccccc1C(c1ccccc1)(c1ccccc1)n1ccnc1`, for which the AC50 is 13.8 µM (active).
As to `c1ccc(C[n+]2cccc3ccccc32)cc1`, the concentration at half-maximal activity (AC50) is 36.8 µM (active).
Turning to `Cc1cn([C@H]2C[C@H](N=[N+]=[N-])[C@@H](CO)O2)c(=O)[nH]c1=O`, the concentration at half-maximal activity (AC50) was 46.3 µM (active).

The record behind these values is PubChem BioAssay (EPA / NIEHS).
